# Experimental data reported in PubChem BioAssay AID588342 (National Center for Advancing Translational Sciences (NCATS), 2011).
# About 25,000 (6.9%) of roughly 360,000 compounds were called active. Not shown: some 9% with an inconclusive outcome. The call rests on the fitted dose curve; in most records, active means well fitted inhibition curve with a large enough effect; inconclusive means small, poorly fitted or top-dose-only effect; inactive means flat fitted curve, though single readings scatter. The entries come from a sample that favours actives as a whole. Entries that show only a call come without a potency.
# Target: Luciferin 4-monooxygenase (Photinus pyralis) (UniProt P08659)
# Sequence (P08659 whole entry, looked up): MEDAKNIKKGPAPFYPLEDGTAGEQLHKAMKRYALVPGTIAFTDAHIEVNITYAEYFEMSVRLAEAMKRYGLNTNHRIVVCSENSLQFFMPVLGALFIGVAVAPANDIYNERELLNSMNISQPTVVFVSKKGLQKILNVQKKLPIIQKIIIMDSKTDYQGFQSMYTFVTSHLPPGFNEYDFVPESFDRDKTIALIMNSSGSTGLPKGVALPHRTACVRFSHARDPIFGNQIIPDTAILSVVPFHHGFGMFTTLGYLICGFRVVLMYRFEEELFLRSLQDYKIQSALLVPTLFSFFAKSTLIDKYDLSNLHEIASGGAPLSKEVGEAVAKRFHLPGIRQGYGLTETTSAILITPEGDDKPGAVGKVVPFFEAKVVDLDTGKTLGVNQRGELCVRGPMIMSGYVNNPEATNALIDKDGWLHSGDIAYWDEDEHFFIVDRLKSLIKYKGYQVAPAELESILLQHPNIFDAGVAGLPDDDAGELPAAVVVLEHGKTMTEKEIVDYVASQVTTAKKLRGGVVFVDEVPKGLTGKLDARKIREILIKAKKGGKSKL
# Test: qHTS profiling assay for firefly luciferase inhibitor/activator using purifed enzyme and Km concentrations of substrates (counterscreen for miR-21 project); further: nearly all actives have a fitted effect of over 55% in size
# Conditions: purified FLuc, luminescence inhibition; series mostly up to 57.5 µM
# In short: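 Biochemical qHTS of compounds, final roughly 60 µM downward over six points, against 10 nM purified firefly luciferase using Km concentrations of substrates (10 uM D-luciferin, 10 uM ATP) in Tris acetate pH 7.5 buffer; luminescence output.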
# Potency means the concentration at half of the fitted maximal effect.
row,SMILES,Potency
1,CCc1ccccc1NC(=O)c1cc(-c2ccc3c(c2)OCO3)on1,inactive
2,Cc1cc(NC(=O)CSc2nc(=O)cc(N)n2-c2ccc(F)cc2)no1,inactive
3,O=C1c2ccccc2C(=O)N1CCOc1ccc(F)cc1,13.5 µM (active)
4,COc1ccccc1Nc1nc(N)nc(N)c1S(=O)(=O)c1ccccc1,inactive
5,Cc1cccc(Nc2ccccc2C(=O)NCc2ccco2)c1C,inactive
6,Cc1ccc(CCNC(=O)c2ccc3c(c2)nc2n3CCC(C)C2)cc1 (centres undefined),inactive
7,COc1cccc(CNC(=O)Cn2ncn3c(cc4ccccc43)c2=O)c1,inactive
8,COc1ccc2c(c1)c(N1CCCC1=O)c(C(=O)Nc1ccccc1C(F)(F)F)n2C,inactive
9,O=C(Cn1ncc2c3ccccc3n(Cc3ccccc3)c2c1=O)NCCCN1CCOCC1,inactive
10,Nc1ccc2nn(-c3ccc(Cl)cc3)nc2c1,0.757 µM (active)
11,Fc1ccccc1/C=C1\CCCC2=C1Nc1ncnn1C2c1ccccc1F (centres undefined),inactive
12,O=C(N/N=C/c1ccc(OC(=O)c2ccccc2Cl)cc1)c1ccc(O)cc1,inactive
13,COc1ccc(NC(=O)CCN2CCN(CCO)CC2)cc1,inactive
14,Cn1c2c(c(=O)n(C)c1=O)C(c1cccc([N+](=O)[O-])c1)Nc1ccccc1O2 (centres undefined),inactive
15,CCOC(=O)N1CCC(NC(=O)CCc2ccccc2)CC1,inactive
16,COc1ccc(CNC(=O)COC(=O)c2c(C)nn(-c3ccccc3)c2C)cc1OC,inactive
17,COc1ccccc1CNc1nc2ccc(Cl)cc2n2cnnc12,inactive
18,Cc1ccc(Nc2nnc(-c3ccc(C)c(S(=O)(=O)N4CCCCC4)c3)c3ccccc23)cc1,inactive
19,Cn1sc(NC(=O)c2ccccc2)nc1=O,19 µM (active)
20,O=C1C=C(c2cccc(Br)c2)C[C@@H](c2ccc(F)cc2)C1,inactive
21,N#CC(=C1SC=CS1)c1nc(-c2ccccc2)cs1,7.57 µM (active)
22,CNS(=O)(=O)c1ccc(C(=O)NCC(=O)NCCc2ccc3c(c2)OCCO3)cc1,inactive
23,CCOc1ccc(NC(=O)C(CC(C)C)N2Cc3ccccc3C2=O)cc1 (centres undefined),inactive
24,Cc1ccccc1NC(=O)c1cc2c([nH]c1=O)CC(C)(C)CC2=O,inactive
25,CCN1C(=O)/C(=C2/Sc3ccccc3N2CCCS(=O)(=O)O)SC1=S,inactive
26,Cc1ccccc1OCc1ccc(-c2nc(C#N)c(N3CCCCC3)o2)o1,inactive
27,CCCCN(C(=O)C1CCC1)c1c(N)n(Cc2ccccc2)c(=O)[nH]c1=O,inactive
28,S=C(NCc1ccco1)Nc1ccc2c(c1)OCCO2,15.1 µM (active)
29,C=CCSc1ccc(S(=O)(=O)N2CCN(C)CC2)cn1,inactive
